Source: PubChem BioAssay (several laboratories)
Most compounds without a hit are left out; they make up all but 12% or so of the library.
Lmaj promast: Leishmania major promastigote growth inhibition, primary screen; Leishmania major promastigotes, resazurin fluorescence viability; inhibition, % at 10 µM; actives 9% (n = 200,000); AID 1063, 2008; in the data active = inhibition above about 50%;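 also: promastigotes grown with compound for 44 hours at 28 °C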
ROMK primary: ROMK potassium channel modulators, primary screen, cell-based, thallium flux, MLSMR library; actives 2% (n = 130,000); Tet-inducible ROMK, thallium flux fluorescence; actives lie on both sides; B-score at 10 µM; ATP-sensitive inward rectifier potassium channel 1 (Homo sapiens), P48048;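 active = signal ratio slope over the read window, or its plate-corrected B-score, at least 3 SD from the plate mean, either direction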;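 also: B-score of the F/F0 ratio slope over 7 to 12 s after thallium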
Target sequence (P48048 whole entry, looked up): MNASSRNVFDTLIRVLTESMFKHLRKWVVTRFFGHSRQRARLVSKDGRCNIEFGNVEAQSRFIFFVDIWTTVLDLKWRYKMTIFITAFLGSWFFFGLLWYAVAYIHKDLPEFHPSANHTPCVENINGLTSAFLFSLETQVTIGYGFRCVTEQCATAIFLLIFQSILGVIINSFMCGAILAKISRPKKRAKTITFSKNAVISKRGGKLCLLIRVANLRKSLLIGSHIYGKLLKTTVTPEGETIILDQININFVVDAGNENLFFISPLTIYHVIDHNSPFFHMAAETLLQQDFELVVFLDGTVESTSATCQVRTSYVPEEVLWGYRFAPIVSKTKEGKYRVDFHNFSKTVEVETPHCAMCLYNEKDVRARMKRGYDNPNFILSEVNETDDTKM
Ins promoter up: insulin promoter activators in MIN6 cells, imaging, high-content screening, mouse beta cells | MIN6 insulin promoter-GFP reporter; stronger effect = higher value | z-score at 5 µM | actives 0.3% (n = 190,000);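 active = z-score above 3 at 5 µM with at least 500 cells counted in the well; inconclusive = wells under 500 cells, flagged as cytotoxic or low count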
WT yeast gro inh: growth inhibition of WT strain, primary screen, mitochondrial fusion inhibitor project, WT and mutant strains, chemical genetic. mitochondrial fusion phenotypic screen. inhibition, % at 10 µM. actives 2.1% (n = 190,000). AID 1362, 2008; in the data active = inhibition above about 58%; tested in S. cerevisiae
Insulin prom inh: inhibitors of insulin promoter-driven GFP, primary screen, imaging, TRM-6 cells (human fetal islet line), eGFP reporter, cell count; inhibition, % at 2 µM; actives 0.9% (n = 130,000); AID 1273, 2008; reporter expression induced with tamoxifen;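 active = inhibition above the mean plus 3 SD, with well images judged a real hit on visual review, cut at about 60% in these data, passing the limit was not always enough; inconclusive = inhibition over the cutoff but images rejected on review; inactive = inhibition not above the cutoff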
KCC2 mod: KCC2 cotransporter modulators, thallium flux, primary screen, cell-based, HEK293 KCC2, FluoZin-2 fluorescence, MLSMR | actives 2.2% (n = 190,000) | Solute carrier family 12 member 5 (Homo sapiens), Q9H2X9 | B-score of Tl+ flux slope (higher = more flux/activation; lower = inhibition) at 10 µM | AID 1456, 2008 | KCC2 cells, thallium flux FluoZin-2 fluorescence;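 active = thallium flux slope and its plate-corrected score both differing from the plate sample mean at a set confidence after two filtering rounds, in either direction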;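 also: slope of fluorescence scaled to starting intensity during 10 to 20 s after thallium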
Each line names hits and unclear results; the compound was inactive in the other large screens.

O=c1cc(-c2ccccc2)oc2ccc(O)cc12	none (no result: Lmaj promast, ROMK primary, WT yeast gro inh, Insulin prom inh)
CC(C)(C)CC(=O)NCc1ccc(F)cc1	Insulin prom inh 73 (no result: KCC2 mod)
COc1ccc(S(=O)(=O)N2CCCC(C(=O)NCc3ccncc3)C2)cc1Cl (stereo not given)	none
CCN(Cc1ccncc1)C(=S)Nc1c(C)cccc1C	none (no result: Insulin prom inh)
CN(C)S(=O)(=O)c1ccc(NC(=O)COC(=O)CC2CC3CCC2C3)cc1 (stereo not given)	none (no result: Insulin prom inh)
COc1cc(CNn2cn[nH]c2=S)cc(Cl)c1OCc1ccc(F)cc1	WT yeast gro inh 66.0 (no result: ROMK primary, Insulin prom inh)
Fc1cc(Cl)ccc1NC(=S)NCCN1CCOCC1	none (no result: Insulin prom inh)
Cc1cc(Br)cc2c1NC(=O)C2(O)CC(=O)c1ccco1 (stereo not given)	none (no result: Ins promoter up, Insulin prom inh)
Cc1cccc(C)c1NC(=O)c1cn(-c2ccccc2)nc1-c1ccccc1	none (no result: KCC2 mod)
CCOC(=O)C1CCN(CC(O)COc2ccc(C(C)(C)C)cc2)CC1 (stereo not given)	Lmaj promast 92 (no result: ROMK primary, Insulin prom inh)
CCOc1cccc2sc(Nc3nc4ccc(NC(C)=O)cc4s3)nc12	Lmaj promast 80.2 (no result: ROMK primary)
Cc1cccc2nc(-c3ccccc3)nc(N3CCC(O)(c4ccc(Cl)cc4)CC3)c12	Lmaj promast 78.8, WT yeast gro inh 68.1 (no result: Ins promoter up)
C/C(=N\Nc1cccc(C(=O)O)c1)c1cc2ccccc2o1	none (no result: Insulin prom inh)
CCOC(=O)c1cnc2c(cnn2C)c1NCCCN(C)C	none (no result: ROMK primary)
CCN(CC)S(=O)(=O)c1cccc(C(=O)Nc2cc(C)nn2-c2ccccc2)c1	none (no result: ROMK primary, Insulin prom inh)
c1csc(CNCCCN2CCOCC2)c1	none (no result: ROMK primary)
CCN1CCCC1CNC(=O)C(=O)Nc1cccc(OC)c1 (stereo not given)	Lmaj promast 52.7
Cn1cccc1/C=N/n1c(-c2ccc(C(C)(C)C)cc2)n[nH]c1=S	KCC2 mod 13 (no result: ROMK primary)
Cc1nc(SCC(=O)c2cccc([N+](=O)[O-])c2)n[nH]1	none (no result: ROMK primary, KCC2 mod)
COc1ccc(C(=O)NCC(=O)OC2CCCCC2=O)cc1 (stereo not given)	none (no result: ROMK primary, Insulin prom inh)
CC(=O)Nc1ccc(NC(=O)CSc2nnc(-c3ccc(NS(C)(=O)=O)cc3)n2C)cc1C	none (no result: Insulin prom inh)
Cc1ccc(C(=O)Nc2ccccc2-c2ccccc2)cc1S(=O)(=O)Nc1cccc(C)c1C	Lmaj promast 62.7 (no result: Insulin prom inh, KCC2 mod)
CC(C)(C)c1ccc(S(=O)(=O)N2CCC(c3nc4ccc(Cl)cc4[nH]3)CC2)cc1	WT yeast gro inh 69 (no result: Ins promoter up)
Cc1ccc(-n2c(C)cc(C)c(C#N)c2=O)cc1	none (no result: ROMK primary, Ins promoter up)
COc1cc(C(=O)Nc2nc3ccc(S(=O)(=O)N4CCOCC4)cc3s2)cc(OC)c1OC	Lmaj promast 61 (no result: ROMK primary, Ins promoter up, WT yeast gro inh)
Cc1ccc(N(CC(O)CN2CCCCC2)S(=O)(=O)c2ccccc2[N+](=O)[O-])cc1 (stereo not given)	Lmaj promast 99.0 (no result: Ins promoter up, Insulin prom inh)
C=CCn1c(N2CCN(c3ccc(OC)cc3)CC2)nc2c1c(=O)[nH]c(=O)n2C	none (no result: Insulin prom inh)
CC/C(=N\NC(=O)c1ccoc1C)c1ccc(C)o1	none (no result: ROMK primary)
Cc1cccc2cc(CN(CCc3ccccc3)C(=O)N3CCOCC3)c3nnnn3c12	none (no result: Insulin prom inh)
COC(=O)c1ccc(C(=O)OC)c(NC(=O)CSc2cccc[n+]2[O-])c1	Lmaj promast 98 (no result: ROMK primary)
O=C(CSc1cccs1)Nc1ccc(Cl)cc1	none (no result: Lmaj promast, ROMK primary, WT yeast gro inh, Insulin prom inh)
N#Cc1cc(NC2CCCC2)c([N+](=O)[O-])cc1C#N	Lmaj promast 61 (no result: ROMK primary)
CCOC(=O)c1c(NC(=O)CSc2nnc3ccccn23)sc2c1CCC2	none
COc1ccc(Cn2nnnc2CN(Cc2cc3ccc(C)cc3[nH]c2=O)C2CCCC2)cc1	Lmaj promast 82 (no result: ROMK primary)
O=C(CCNc1ccccc1)c1cccc([N+](=O)[O-])c1	Lmaj promast 96 (no result: ROMK primary)
O=C(Nc1ccc2c(c1)OCO2)N1CCN(c2ccccc2Cl)CC1	Lmaj promast 80 (no result: Ins promoter up, KCC2 mod)
CCCCCn1c(=O)[nH]c2cc(C(=O)NCc3ccccn3)ccc2c1=O	Insulin prom inh inconclusive
CCCCNCCOCCOc1ccc(C)cc1[N+](=O)[O-]	Lmaj promast 91 (no result: ROMK primary)
COc1ccc(-c2cc(C(=O)NCc3cccs3)no2)cc1	none (no result: Lmaj promast, WT yeast gro inh, Insulin prom inh)
CCOC(=O)N1CCC(n2c(SCC(=O)N3CCC(C)CC3)nc3ccccc3c2=O)CC1	none (no result: ROMK primary)
CN(C)C(=O)Cn1c(SCC(=O)NCc2ccc3c(c2)OCO3)nc2ccccc21	none (no result: ROMK primary)
CC(C)OC(=O)c1c(NS(=O)(=O)c2ccccc2)sc2c1CCCC2	KCC2 mod 23.1 (no result: Ins promoter up)
O=C(NCCCN1CCCC1)C1CCN(C(=O)c2cc3sccc3n2Cc2ccc(F)cc2)CC1	Lmaj promast 93 (no result: ROMK primary, Insulin prom inh)
N#Cc1nc(COc2ccc(-c3ccccc3)cc2)oc1NCCCN1CCOCC1	Lmaj promast 63.6, WT yeast gro inh 76.8
CC(C)c1ccc(NC(=O)c2cc(S(=O)(=O)NCC3COc4ccccc4O3)ccc2F)cc1 (stereo not given)	WT yeast gro inh 62
COC(=O)c1ccc(C2NC(=S)N(c3ccccc3)C(C)=C2C(=O)Nc2ccccc2OC)cc1 (stereo not given)	Lmaj promast 72.1
CCc1cccc(NS(=O)(=O)c2ccc3c(c2)CCC(=O)N3)c1	none (no result: Insulin prom inh)
C#Cc1ccc([C@@H]2C=C(C(=O)Nc3ccccc3)O[C@H](OCC)[C@H]2CCCO)cc1	none (no result: ROMK primary, Insulin prom inh)
N#Cc1ccc(-c2cccs2)nc1SCc1cccnc1	none (no result: Lmaj promast, ROMK primary, WT yeast gro inh, Insulin prom inh)
C1=CC2CCC1ON2c1ccccc1 (stereo not given)	none
CCOC(=O)CC(=O)NC(CC(=O)OC)c1ccc(C(C)C)cc1 (stereo not given)	none
Oc1ccc(/C=N/Nc2ccccc2)cc1	none
Cc1sc(NC(=O)c2ccco2)nc1-c1ccc2c(c1)CC(C)N2C(=O)C1CC1 (stereo not given)	Lmaj promast 86
c1ccc(Cc2noc(CN3CCN(C4CCc5ccccc5C4)CC3)n2)cc1 (stereo not given)	Lmaj promast 87 (no result: Insulin prom inh)
O=C(C[n+]1ccc(-c2nnc3n2CCC3)cc1)c1ccc(Cl)cc1	none
Cc1cc(C)c(NC(=O)Cn2cc3c(n2)CCCC3)c(C)c1	none (no result: ROMK primary)
CCN1CCN(c2cc(C)c3cc(NC(=S)N4CCCCC4)ccc3n2)CC1	Lmaj promast 57.7 (no result: Insulin prom inh)
Cc1cc(Br)cc(C)c1OCCCCN(C)C	Lmaj promast 99.7
COc1cccc(/C=C/C(=O)c2ccc(NC3=NCCCS3)cc2)c1	Lmaj promast 99
O=[N+]([O-])c1cccnc1N1CCN(c2ccc(F)cc2)CC1	none
CN1CCN(C(=O)CCN2C(=O)S/C(=C/c3ccc(Cl)cc3)C2=O)CC1	none (no result: Insulin prom inh)
CC(C)(C)Nc1nc(NC(C)(C)C)nc(-n2ccnc2)n1	Lmaj promast 98 (no result: ROMK primary)
CNC(=S)N(Cc1ccc(OC)cc1)C1CC(=O)N(c2ccc(C(=O)OC)cc2)C1=O (stereo not given)	none (no result: ROMK primary, Insulin prom inh)
Cc1nn(Cc2ccc(Cl)c(Cl)c2)c(C)c1NC(=O)c1cn(-c2ccccc2)nc1-c1ccccc1	Lmaj promast 77
